Reference: ChEMBL document CHEMBL3988442, “University of Dundee, Small-Polar-MMV Screening Library” (2021)
Among all 48,000 compounds or so, about 13,000 (27%) showed an effect of 50% or more. This is one part of the list.

Each compound was assayed on Wolbachia pipientis (assay: Anti-Wolbachia Cell-Based Screen). Conditions: 5 µM.
Assay type: functional
Parameters: scale not given: in the data most compounds retested in dose-response had high values

| Structure (SMILES) | Percent Effect [%] |
| --- | --- |
| Cc1ccnn1CC(=O)N1CCCN(C2Cc3ccccc3C2)CC1 | -5.068 |
| O=C(NCC1(CO)CC1)c1ccccc1C(F)(F)F | 10.7 |
| O=C(CCc1ccc(=O)[nH]n1)N1CCCC(COc2ccc(F)cc2)C1 (stereo not drawn) | -3.616 |
| Nc1cc(C(=O)NC2CCCN(CCCc3ccccc3)C2)ccn1 (stereo not drawn) | 96.33 |
| Cc1cnc(C)c(-c2cc(O)c3c(c2)CN(Cc2nccs2)CCO3)n1 | 17.73 |
| N#Cc1cccc(N2CCCC3(C2)CN(c2ncccn2)CCO3)n1.O=C(O)C(F)(F)F (stereo not drawn) | -0.7909 |
| CCOCCCNC(=O)c1cc(C)nc(N2CCCC2)n1 | 24.14 |
| CN(C)CCN1CC[C@H]2[C@@H]1CCN2Cc1ccc2c(c1)OCO2 | -11.21 |
| O=C(CCCc1ccccc1)N1CCCC(n2cncn2)C1 (stereo not drawn) | 103 |
| CC(C)CC(CCO)CNC(=O)N1CC(C)(C)C1(C)C (stereo not drawn) | -21.83 |
| Cc1cc(S(=O)(=O)N2CCC(S(C)(=O)=O)CC2)ccc1F | -10.45 |
| COc1ccc(-c2cc(N)on2)cc1OC | 106.7 |
| CSc1nnc(C2CCN(C(=O)N3CCCC3)CC2)n1C | 86.99 |
| NC(=O)CS(=O)(=O)Cc1ccc(OCc2ccc(F)cc2)cc1 | -22.33 |
| CN(C)C(=O)CN1C[C@@H]2CC[C@H](C1)N(Cc1ccc(Cl)cc1Cl)C2 | -35.05 |
| O=C(Cc1cccnc1)N1CCCC(n2cncn2)C1 (stereo not drawn) | 106.6 |
| CC(c1nc(-c2ccccc2)no1)N1CC(n2cccn2)C1 (stereo not drawn) | -11.21 |
| CCN(CC)CCNC(=O)CCc1c(C)nn(-c2ccc(Cl)cc2)c1C | 108.7 |
| CC(C)CNC(=O)c1cc(C2CC2)nc2onc(C3CCNCC3)c12 | 97.28 |
| CN(C)C(C(=O)N1CCN(S(N)(=O)=O)CC1)c1ccccc1F (stereo not drawn) | -29.81 |
| O=C(NC1CC1)[C@@H]1CN(Cc2ccc3c(c2)OCO3)C[C@H]2OCC[C@H]21.O=C(O)C(F)(F)F | -3.513 |
| Cc1cc(-c2nn(C)c(Cl)c2CN2CCOCC(O)C2)no1 (stereo not drawn) | 7.686 |
| N#Cc1ccc(OC2CCN(C(=O)COCC3CCCO3)CC2)cc1 (stereo not drawn) | -13.18 |
| COc1ccccc1CNCc1nn(-c2ccccc2)c2c1CCC2 | -29.63 |
| Cc1ccccc1OCCCNC(=O)C1(C)CC(=O)N2C=CC=CC2=N1 (stereo not drawn) | 112.8 |
| CC(C(=O)Nc1cnn(CC(N)=O)c1)c1ccc(Cl)s1 (stereo not drawn) | -7.657 |
| Cn1cc(N2CCCC(Nc3ccc4c(c3)NC(=O)CC4)C2=O)cn1 (stereo not drawn) | -4.573 |
| Cc1cc(CN2CCN(C(=O)c3sccc3C3CC3)CC2)on1 | -1.767 |
